Test results taken from the supplement of paper PMC11732987, “Enantioselective OTUD7B fragment discovery through chemoproteomics screening and high-throughput optimisation” (Communications Chemistry, 2025).

Key:
Test in all cases: log2 ratio of Biotin-Ahx-Ub-VS probe labelling (fragment/DMSO); higher = less target engagement (more negative = stronger competition), active = hit call of the paper (q ≤ 0.05, log2 ratio ≤ -1)
Conditions in all cases: compound concentration: 200 uM; treatment time: 3 h
USP9X = USP9X (UniProt Q93008)
Procedure, shortened: (§1)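 Using Biotin-Ahx-Ub-VS at 0.5 µM final for 1 h, DUBs were labelled in HEK293T lysate (495 µg per sample) that had first been treated in triplicate with fragment at 200 µM or vehicle for 3 h. NeutrAvidin enrichment, LysC and trypsin digestion and diaPASEF LC-MS/MS followed. Spectronaut label-free quantities were global-median-normalised. Values are average log2 fragment/vehicle ratios by unpaired t-test, using proteins with ≥2 unique peptides.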

UniProt O00487 = target: UniProt O00487
Procedure, shortened: as §1

UniProt O00507 = target: UniProt O00507
Procedure, shortened: as §1

UniProt P51784 = target: UniProt P51784
Procedure, shortened: as §1

UniProt Q5T2D3 = target: T1, UniProt Q5T2D3
T1 sequence (whole entry): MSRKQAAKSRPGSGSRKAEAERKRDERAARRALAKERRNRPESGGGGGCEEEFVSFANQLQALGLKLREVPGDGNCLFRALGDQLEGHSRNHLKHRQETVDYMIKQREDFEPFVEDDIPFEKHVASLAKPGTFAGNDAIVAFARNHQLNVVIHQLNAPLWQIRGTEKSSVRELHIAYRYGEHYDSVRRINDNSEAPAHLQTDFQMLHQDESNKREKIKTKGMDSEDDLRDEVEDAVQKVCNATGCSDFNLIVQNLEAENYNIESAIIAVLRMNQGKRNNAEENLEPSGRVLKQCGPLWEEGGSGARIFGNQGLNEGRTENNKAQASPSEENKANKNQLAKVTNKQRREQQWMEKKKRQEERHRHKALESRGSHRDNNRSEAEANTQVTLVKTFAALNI
Procedure, shortened: as §1

UniProt Q8TE49 = target: T2, UniProt Q8TE49
T2 sequence (whole entry): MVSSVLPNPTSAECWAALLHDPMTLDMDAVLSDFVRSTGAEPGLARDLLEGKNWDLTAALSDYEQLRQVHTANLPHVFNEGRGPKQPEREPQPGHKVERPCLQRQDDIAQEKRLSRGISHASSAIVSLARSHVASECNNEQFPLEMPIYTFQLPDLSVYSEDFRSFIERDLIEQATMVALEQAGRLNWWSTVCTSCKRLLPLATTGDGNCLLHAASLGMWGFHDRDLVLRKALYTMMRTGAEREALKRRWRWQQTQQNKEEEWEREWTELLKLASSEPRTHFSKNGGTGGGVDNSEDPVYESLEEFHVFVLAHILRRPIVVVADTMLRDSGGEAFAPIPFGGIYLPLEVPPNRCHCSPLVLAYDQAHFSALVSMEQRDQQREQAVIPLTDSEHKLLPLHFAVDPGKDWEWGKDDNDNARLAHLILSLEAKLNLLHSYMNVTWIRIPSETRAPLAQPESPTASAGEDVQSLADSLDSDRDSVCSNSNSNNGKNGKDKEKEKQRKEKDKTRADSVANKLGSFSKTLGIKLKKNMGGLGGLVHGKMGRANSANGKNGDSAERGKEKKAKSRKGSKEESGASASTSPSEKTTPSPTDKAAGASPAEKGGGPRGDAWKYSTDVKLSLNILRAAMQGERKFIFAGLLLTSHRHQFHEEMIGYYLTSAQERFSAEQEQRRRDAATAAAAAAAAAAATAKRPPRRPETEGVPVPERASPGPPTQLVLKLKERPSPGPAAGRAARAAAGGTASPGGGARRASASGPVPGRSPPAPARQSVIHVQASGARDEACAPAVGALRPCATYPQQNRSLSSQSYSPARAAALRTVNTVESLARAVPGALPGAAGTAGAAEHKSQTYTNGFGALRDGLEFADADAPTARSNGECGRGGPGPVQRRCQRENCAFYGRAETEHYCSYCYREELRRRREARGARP
Procedure, shortened: as §1

UniProt Q9P2H5 = target: T3, UniProt Q9P2H5
T3 sequence (whole entry): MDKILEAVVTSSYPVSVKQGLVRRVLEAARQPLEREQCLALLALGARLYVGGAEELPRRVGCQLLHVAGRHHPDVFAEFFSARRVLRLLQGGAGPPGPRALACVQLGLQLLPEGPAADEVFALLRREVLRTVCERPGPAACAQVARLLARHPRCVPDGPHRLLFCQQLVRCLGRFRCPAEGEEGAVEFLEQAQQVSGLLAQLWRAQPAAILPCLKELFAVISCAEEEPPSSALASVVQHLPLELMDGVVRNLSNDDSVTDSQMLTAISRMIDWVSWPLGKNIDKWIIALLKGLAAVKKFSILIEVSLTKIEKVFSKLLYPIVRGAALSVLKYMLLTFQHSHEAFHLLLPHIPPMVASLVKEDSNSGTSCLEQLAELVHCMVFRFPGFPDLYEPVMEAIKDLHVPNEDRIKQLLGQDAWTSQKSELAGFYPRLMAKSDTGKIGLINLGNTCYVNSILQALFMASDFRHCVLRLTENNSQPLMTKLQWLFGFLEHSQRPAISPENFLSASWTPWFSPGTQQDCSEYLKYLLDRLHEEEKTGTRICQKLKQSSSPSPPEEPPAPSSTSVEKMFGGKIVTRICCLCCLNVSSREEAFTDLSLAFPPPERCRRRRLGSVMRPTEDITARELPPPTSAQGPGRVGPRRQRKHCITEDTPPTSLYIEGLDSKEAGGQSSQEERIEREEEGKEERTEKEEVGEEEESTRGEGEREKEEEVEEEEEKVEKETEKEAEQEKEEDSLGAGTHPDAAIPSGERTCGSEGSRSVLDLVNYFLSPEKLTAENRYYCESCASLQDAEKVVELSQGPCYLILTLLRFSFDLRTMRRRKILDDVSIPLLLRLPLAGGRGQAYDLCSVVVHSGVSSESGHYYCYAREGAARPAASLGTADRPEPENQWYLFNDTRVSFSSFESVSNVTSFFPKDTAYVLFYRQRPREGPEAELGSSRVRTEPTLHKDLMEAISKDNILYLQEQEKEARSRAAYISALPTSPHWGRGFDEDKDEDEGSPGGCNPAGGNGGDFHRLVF
Procedure, shortened: as §1

UniProt Q9UGI0 = target: T4, UniProt Q9UGI0
T4 sequence (whole entry): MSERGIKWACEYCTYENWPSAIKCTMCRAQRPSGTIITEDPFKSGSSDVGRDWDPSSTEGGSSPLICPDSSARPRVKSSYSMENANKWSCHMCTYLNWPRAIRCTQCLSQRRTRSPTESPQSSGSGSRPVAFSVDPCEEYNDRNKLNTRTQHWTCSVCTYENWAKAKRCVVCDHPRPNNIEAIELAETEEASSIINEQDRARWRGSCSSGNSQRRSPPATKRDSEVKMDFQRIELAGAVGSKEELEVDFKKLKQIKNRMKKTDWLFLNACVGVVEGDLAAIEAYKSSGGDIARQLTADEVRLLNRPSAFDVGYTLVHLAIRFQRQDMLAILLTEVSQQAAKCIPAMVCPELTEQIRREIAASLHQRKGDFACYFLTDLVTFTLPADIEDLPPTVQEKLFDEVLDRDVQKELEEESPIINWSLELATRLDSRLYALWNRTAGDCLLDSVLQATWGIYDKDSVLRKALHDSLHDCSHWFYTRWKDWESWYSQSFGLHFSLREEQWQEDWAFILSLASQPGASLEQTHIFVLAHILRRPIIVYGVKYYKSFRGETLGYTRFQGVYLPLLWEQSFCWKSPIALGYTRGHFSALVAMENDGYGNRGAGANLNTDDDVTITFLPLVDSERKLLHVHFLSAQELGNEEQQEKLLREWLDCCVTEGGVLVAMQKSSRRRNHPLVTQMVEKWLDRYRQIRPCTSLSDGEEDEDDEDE
Procedure, shortened: as §1

YOD1 = target: T5, YOD1 (UniProt Q5VVQ6)
T5 sequence (whole entry): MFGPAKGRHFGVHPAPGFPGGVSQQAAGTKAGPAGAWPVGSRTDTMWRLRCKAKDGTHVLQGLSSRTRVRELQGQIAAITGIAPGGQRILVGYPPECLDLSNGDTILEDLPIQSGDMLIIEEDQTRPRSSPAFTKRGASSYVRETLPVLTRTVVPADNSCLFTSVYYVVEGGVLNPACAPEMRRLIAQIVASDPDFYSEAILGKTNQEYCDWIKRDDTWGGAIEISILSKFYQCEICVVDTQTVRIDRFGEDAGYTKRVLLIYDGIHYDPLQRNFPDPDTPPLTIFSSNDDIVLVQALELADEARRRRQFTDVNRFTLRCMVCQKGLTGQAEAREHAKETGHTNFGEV
Procedure, shortened: as §1

Measured: log2 ratio of Biotin-Ahx-Ub-VS probe labelling

Chain of UniProt O00487 (O00487 whole entry): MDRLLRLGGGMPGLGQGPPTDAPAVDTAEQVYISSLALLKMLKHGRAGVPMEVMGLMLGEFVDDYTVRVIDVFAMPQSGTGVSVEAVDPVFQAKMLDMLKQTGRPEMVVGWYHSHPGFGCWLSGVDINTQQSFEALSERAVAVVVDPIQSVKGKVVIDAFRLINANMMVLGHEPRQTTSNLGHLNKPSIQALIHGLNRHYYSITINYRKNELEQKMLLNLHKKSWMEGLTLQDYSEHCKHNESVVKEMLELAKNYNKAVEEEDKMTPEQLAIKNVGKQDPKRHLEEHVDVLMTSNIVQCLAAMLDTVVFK
Chain of UniProt O00507 (O00507 whole entry): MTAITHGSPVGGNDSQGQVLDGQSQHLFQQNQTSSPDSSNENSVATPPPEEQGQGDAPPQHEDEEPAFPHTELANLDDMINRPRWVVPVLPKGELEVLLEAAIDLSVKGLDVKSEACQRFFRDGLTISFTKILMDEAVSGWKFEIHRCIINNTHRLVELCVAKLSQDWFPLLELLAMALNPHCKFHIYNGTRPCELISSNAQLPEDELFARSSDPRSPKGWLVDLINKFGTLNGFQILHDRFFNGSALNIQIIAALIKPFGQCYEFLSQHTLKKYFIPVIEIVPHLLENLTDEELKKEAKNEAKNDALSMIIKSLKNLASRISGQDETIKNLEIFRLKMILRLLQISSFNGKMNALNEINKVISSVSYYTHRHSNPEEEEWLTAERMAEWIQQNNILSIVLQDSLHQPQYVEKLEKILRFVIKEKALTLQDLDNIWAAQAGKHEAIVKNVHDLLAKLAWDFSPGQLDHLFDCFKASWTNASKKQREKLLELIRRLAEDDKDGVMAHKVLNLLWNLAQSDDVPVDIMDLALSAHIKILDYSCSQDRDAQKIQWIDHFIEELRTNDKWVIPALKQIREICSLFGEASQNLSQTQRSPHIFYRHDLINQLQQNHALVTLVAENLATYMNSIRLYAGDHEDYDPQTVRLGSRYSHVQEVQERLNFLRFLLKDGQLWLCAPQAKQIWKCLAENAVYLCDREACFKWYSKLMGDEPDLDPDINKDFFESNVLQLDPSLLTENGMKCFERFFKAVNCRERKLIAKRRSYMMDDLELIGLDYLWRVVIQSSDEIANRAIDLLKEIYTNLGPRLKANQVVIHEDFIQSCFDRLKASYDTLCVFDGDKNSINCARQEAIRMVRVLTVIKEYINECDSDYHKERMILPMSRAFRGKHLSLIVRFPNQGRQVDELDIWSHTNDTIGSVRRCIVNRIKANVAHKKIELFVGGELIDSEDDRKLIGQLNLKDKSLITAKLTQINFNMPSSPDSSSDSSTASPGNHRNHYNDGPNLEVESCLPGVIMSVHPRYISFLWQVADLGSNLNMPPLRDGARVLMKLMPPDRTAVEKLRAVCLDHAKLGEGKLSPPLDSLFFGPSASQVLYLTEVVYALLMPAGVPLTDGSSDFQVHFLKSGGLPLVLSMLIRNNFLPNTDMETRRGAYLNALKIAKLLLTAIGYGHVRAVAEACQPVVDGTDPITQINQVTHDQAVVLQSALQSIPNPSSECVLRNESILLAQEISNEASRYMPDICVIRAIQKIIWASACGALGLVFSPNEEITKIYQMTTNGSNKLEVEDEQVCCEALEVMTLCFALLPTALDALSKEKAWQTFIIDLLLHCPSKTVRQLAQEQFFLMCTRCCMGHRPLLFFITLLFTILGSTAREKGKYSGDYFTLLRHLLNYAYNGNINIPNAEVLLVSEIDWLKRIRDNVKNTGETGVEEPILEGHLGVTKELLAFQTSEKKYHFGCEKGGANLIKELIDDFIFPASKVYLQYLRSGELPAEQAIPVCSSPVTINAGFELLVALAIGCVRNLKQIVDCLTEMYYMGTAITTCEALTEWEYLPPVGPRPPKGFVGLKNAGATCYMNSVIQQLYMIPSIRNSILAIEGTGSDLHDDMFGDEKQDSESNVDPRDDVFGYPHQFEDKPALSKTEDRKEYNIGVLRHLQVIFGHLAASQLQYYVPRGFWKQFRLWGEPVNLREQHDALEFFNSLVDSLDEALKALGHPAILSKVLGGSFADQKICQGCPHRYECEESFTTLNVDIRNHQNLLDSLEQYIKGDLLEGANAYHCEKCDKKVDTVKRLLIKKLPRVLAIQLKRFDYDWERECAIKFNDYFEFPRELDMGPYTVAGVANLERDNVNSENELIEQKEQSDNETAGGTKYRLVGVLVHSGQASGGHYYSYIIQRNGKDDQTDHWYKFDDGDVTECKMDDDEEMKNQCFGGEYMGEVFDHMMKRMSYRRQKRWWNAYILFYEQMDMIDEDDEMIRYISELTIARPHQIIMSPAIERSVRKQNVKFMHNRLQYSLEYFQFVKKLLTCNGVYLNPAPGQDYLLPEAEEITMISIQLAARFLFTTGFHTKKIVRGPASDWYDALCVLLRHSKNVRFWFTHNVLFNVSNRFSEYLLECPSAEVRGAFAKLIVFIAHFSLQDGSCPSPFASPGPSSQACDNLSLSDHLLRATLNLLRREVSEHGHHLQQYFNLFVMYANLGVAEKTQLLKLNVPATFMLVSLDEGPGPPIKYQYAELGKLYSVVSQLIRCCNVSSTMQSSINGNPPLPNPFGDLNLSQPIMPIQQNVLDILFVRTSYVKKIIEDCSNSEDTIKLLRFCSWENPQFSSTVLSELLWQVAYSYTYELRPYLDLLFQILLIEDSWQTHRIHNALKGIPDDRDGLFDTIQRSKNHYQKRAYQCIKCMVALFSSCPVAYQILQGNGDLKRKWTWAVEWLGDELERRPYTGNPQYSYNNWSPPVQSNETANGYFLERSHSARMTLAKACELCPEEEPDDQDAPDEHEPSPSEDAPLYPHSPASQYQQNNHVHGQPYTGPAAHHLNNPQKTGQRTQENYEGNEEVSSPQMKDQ
Chain of UniProt P51784 (P51784 whole entry): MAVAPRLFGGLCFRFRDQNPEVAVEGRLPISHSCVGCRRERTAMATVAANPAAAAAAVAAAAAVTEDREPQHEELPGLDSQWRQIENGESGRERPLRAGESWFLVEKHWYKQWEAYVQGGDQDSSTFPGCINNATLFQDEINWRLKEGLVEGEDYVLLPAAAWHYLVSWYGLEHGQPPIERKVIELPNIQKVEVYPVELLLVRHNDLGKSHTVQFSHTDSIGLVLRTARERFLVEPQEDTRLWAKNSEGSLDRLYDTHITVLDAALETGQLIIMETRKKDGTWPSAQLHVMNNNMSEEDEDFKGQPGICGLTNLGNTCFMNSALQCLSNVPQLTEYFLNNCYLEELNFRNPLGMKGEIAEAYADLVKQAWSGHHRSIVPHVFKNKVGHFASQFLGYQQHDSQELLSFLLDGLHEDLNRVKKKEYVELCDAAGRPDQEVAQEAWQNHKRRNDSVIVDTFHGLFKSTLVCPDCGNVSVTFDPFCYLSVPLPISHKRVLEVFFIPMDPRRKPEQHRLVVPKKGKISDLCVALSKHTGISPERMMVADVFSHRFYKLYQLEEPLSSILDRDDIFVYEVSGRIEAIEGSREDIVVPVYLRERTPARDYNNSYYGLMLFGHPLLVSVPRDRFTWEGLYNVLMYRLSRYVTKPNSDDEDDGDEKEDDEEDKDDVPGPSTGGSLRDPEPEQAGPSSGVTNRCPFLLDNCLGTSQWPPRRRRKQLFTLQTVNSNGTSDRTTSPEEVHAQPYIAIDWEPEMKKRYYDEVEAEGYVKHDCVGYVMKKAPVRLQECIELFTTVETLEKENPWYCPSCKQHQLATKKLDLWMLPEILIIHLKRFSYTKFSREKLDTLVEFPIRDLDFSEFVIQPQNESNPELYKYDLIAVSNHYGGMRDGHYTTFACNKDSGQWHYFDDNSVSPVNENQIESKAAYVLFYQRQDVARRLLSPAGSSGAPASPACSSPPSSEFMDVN

Cl.Cn1nc2c(c1CNC(=O)CCl)CCCC2
inactive: USP9X -0.188 | UniProt O00487 0.0603 | UniProt O00507 0.0971 | UniProt P51784 0.0528 | UniProt Q5T2D3 -0.274 | UniProt Q8TE49 -0.529 | UniProt Q9P2H5 -0.23 | UniProt Q9UGI0 -0.319 | YOD1 -0.144
